Holding throughout (assay): NCI-60 one-dose screen, 48 h (100 = growth as untreated, 0 = no growth, -100 = all killed)
Common to all, as to conditions: 10 µM unless noted

Assay [1] relates to SR leukemia.
Assay [2] deals with RPMI-8226 leukemia.
The subject of assay [3] is OVCAR-8 ovarian.
For assay [4], the system named is OVCAR-5 ovarian.
Assay [5] concerns OVCAR-4 ovarian.
Assay [6] relates to SK-OV-3 ovarian.
Assay [7] deals with OVCAR-3 ovarian.
The subject of assay [8] is NCI/ADR-RES ovarian.
Assay [9] relates to IGROV1 ovarian.
In assay [10] the test system is HS 578T breast.

The panel holds about 83,000 compounds, 20% with a hit somewhere; the sample as a whole holds those more often.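 Growth was measured after 48 h exposure to one concentration of compound in 96-well plates. Values under 10 count as active.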 A number with no mark means an inactive call. Calls of active or inactive are those of the source.

Our source for the growth values is PubChem BioAssay (NCI).

As for `C/C(Cc1ccccc1)=N\O`, the growth in assay [1] was 101%; in assay [2], 83.3%; in assay [3], 107%; in assay [4], 107%; in [5] it was 117%; in [6] it was 128%. The growth was 105% in assay [7] and 107% in assay [8].

Turning to `CC(=O)NC(O)C(Cl)Cl` (configuration not stated), the growth is 97.2% in assay [1]; 95.8% in assay [2]; 96.4% in assay [3]; 97.2% in assay [4]; -22.9% (active) in assay [6]; 107% in assay [9]. Also, the growth in [7] is 74.5%; in assay [10], 107%.

Turning to `O=C(Oc1ccccc1Cl)c1ccc(Cl)cc1Cl`, the growth is 104% in assay [1]; 98.9% in assay [2]; 101% in [3]; 109% in assay [4]; 109% in assay [5]; 99.6% in assay [6]. Further, the growth was 107% in assay [7], 93.8% in assay [10] and 103% in assay [8].

Take `Nc1ccc2c(c1)Cc1cc(N)c(N)cc1-2`: the growth is 82.2% in assay [1]; 101% in assay [2]; 96.7% in assay [3]; 107% in assay [4]; 105% in [5]; 93.7% in [6]. Further, the values for the growth in [7], in [10] and in assay [8] were 112%, 106% and 101%, respectively.

As for `OCCNc1ccccc1`, the growth is 93.2% in [1]; 105% in [2]; 102% in assay [3]; 107% in [4]; 101% in assay [5]; 105% in assay [6]. Further, the growth in assay [7] was 105%; in assay [10], 101%; in [8], 100%.

`Cc1cc(C(=O)NN)c(C#N)c(=O)[nH]1`: the growth in assay [1] is 116%; in [2] it was 91.2%; in assay [3] it was 100%; in [4] it was 106%; in assay [5], 107%; in assay [7], 112%. Besides, the growth in assay [10] is 121%; in [8], 99.1%.

Regarding `O=C(O)CCCCCNC(=O)OCc1ccccc1`, the growth in [1] was 98%; in assay [2], 81.5%; in [3], 112%; in assay [4], 97.7%; in assay [5], 98.5%; in assay [6], 106%. Further, the growth in [7] was 104%; in [8], 110%.

Consider `C=CC1=NC(C)(C)CC(C)O1` (configuration not stated), for which the growth was 113% in assay [1]; 105% in assay [2]; 113% in assay [3]; 104% in assay [4]; 98.6% in [5]; 108% in assay [6]. The growth in [7] was 113%; in assay [10], 107%; in [8], 112%.

Turning to `CCOc1ccc(C(=O)NCC(C)C)cc1`, the growth in assay [1] was 102%; in assay [2], 105%; in assay [3] it was 105%; in [4], 105%; in [5] it was 97.2%; in assay [6], 99.7%. The growth in assay [7] is 109%; in assay [10], 107%; in assay [8] it was 111%.

Take `CCOC(C=O)OCC`: the growth in assay [1] is 89.9%; in [2] it was 99.1%; in assay [3] it was 102%; in assay [4], 102%; in assay [5] it was 114%; in assay [6], 106%. Besides, the growth in assay [7] was 109%; in [10] it was 109%; in assay [8], 107%.

For `COc1cc(OC)c2cc(C(=O)c3ccc(C#N)cc3)c(=O)oc2c1`, the growth in assay [1] was 89.8%; in [2], 103%; in assay [3] it was 97.1%; in [4], 89.9%; in [5], 96.3%; in assay [6], 100%. The growth is 107% in [7], 82.1% in assay [10] and 101% in assay [8].

As to `CC(C)=CCC[C@@H](C)[C@H]1CC[C@@]2(C)C3=C(CC[C@]12C)[C@@]1(C)CC[C@H](O)C(C)(C)[C@@H]1CC3`, the growth in [1] is 93.4%; in [2], 102%; in [3], 102%; in assay [4] it was 107%; in assay [5] it was 105%; in assay [6], 108%. Besides, the growth was 122% in [7] and 110% in [8].

On to `C=CCc1cc(OC)c(OC)c(OC)c1`, for which the growth in assay [1] is 107%; in [2], 110%; in assay [3], 102%; in [4], 99.2%; in [5], 112%; in [6], 114%. In addition, the figures for the growth in assay [7], in assay [10] and in [8] were 93.1%, 103% and 105%, respectively.

Regarding `O=Cc1c(O)c2ccccc2[nH]c1=O`, the growth in [1] was 114%; in assay [2], 109%; in [3], 95.1%; in [4], 98.5%; in assay [5] it was 106%; in assay [6], 105%. Also, the growth in [7] is 134%; in assay [10], 106%; in assay [8], 104%.

For the compound `O=C(O)c1ccc([N+](=O)[O-])cc1S(=O)(=O)O`, the growth in assay [1] is 110%; in assay [2], 99.5%; in assay [3], 99.5%; in [4], 106%; in assay [5], 116%; in assay [6], 103%. For the same compound, the growth in assay [7] is 99.4%; in assay [10], 100%; in [8] it was 104%.

In the case of `C#CC(O)c1ccccc1` (configuration not stated), the growth in assay [1] was 106%; in assay [2], 104%; in [3], 103%; in assay [4], 101%; in assay [5], 105%; in assay [6], 103%. Further, the growth in [10] and in [8] was 107% in each case.

For `CN(C)c1ccc2nc3ccc(=[N+](C)C)cc-3oc2c1`, the growth in assay [1] is 60.3%; in [2] it was 45.6%; in assay [3], 8.48% (active); in assay [4], -12.3% (active); in assay [5], -76% (active); in [6], 61.3%. In addition, the growth in [7] is -10.6% (active); in assay [10], 101%; in [8], 66.3%.
